From PubChem BioAssay
Shown are actives, neighbours in structure and some others; about 3.3% of the full set was active somewhere.
esBAF inh: SWI/SNF esBAF complex inhibition; mouse ES cells, Bmi1-luciferase knock-in reporter, 24 h; 100% = twice the neutral-well signal; reporter increase, % at 12.5 µM; 2% of 350,000 active; in the data active = activation above about 40%; inconclusive = no clear call, values can overlap the other calls;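 note: a rise in the Bmi1 reporter signal indicates esBAF inhibition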
Wnt act: activates Wnt/beta-catenin signaling in a reporter cell assay | activator, plate reader | activation, % at 9.35 µM | 1.2% of 300,000 active | AID 743398; in the data active = activation above about 30%, passing the limit was not always enough; inconclusive = no clear call, values can overlap the other calls
MITF act: activators of MITF-driven TRPM1 promoter activity in SK-MEL-5 cells. 0.75% of 300,000 active. SK-MEL-5 TRPM1-promoter luciferase, 24 h; % of positive control, neutral wells = 0. activation, % at 12.5 µM;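 active = mean activation of at least 80% with every replicate also reaching 80%; inconclusive = mean reaches 80% but some replicate falls short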
C2C12 statin: protects C2C12 myotubes from simvastatin toxicity. rescue of ATP level, % at 7.49 µM. AID 602340. ATP luminescence, 48 h; scaled: DMSO 0, geranylgeraniol control 100. 0.78% of 330,000 active;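 active = mean ATP rescue above about 67%, or every replicate alone reaching that limit, limit read from the data, passing the limit was not always enough; inconclusive = no clear call, values can overlap the other calls; inactive = mean under the limit and some replicate under it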;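 note: myotubes were challenged with 10 µM simvastatin during compound exposure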
GAA850 FXN act: increases GAA850 frataxin promoter reporter activity. activation, % at 6 µM. HEK293 lucGAA850 FXN promoter luciferase reporter, 24 h; percent of 10 µM SAHA response. 0.56% of 360,000 active;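 active = activation above the average of all compounds screened plus 3 SD, cutoff fixed separately per campaign, cut at about 7.5% in these data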
Ring1 derepress: confirmation of esBAF inhibitors: Ring1 de-repression in mouse ESCs; AID 743176; fold change at 33 µM; 550 tested, under 10 active; shares compounds with esBAF inh; mouse ESC E14, Ring1 mRNA RT-qPCR fold change;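 active = Ring1 gene expression raised more than 2-fold over untreated cells in both replicates at either tested dose; inconclusive = only one replicate above 2-fold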;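 note: Ring1 transcript normalised to actin housekeeping signal by TaqMan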
Fgf4 repress: esBAF inhibition confirmed by Fgf4 repression. mouse ESC E14, Fgf4 mRNA qPCR fold change; stronger effect = lower value. 4% of 550 active. Fgf4 expression fold change at 33 µM. shares compounds with esBAF inh;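 active = Fgf4 expression under 0.8 fold of control in both repeat measurements at one or both tested doses; inconclusive = under 0.8 fold in just a single repeat measurement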;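 note: Fgf4 transcript normalised to actin in duplex TaqMan qPCR; cells exposed to compound for 24 h before lysis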
esBAF Bmi1 qPCR: esBAF inhibition confirmed by Bmi1 de-repression. AID 743180. shares compounds with esBAF inh. mouse ESE14 ES cells, Bmi1 mRNA qPCR fold; stronger effect = higher value. 550 tested, under 10 active. fold change at 33 µM;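 active = Bmi1 expression fold change above 6 at either tested concentration, seen in replicate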
A549 tox SP: cytotoxicity in A549 cells | shares compounds with esBAF inh | plate reader | cell viability change % (negative = cytotoxic), % at 25 µM, hits read low | 550 tested, under 10 active; call rule not given here
HepG2 cytotox SP: kills or reduces viability of HepG2 cells; HepG2 cytotoxicity, plate reader; stronger effect = lower value; shares compounds with esBAF inh; AID 743189; 4% of 550 active; activity change, negative = inhibition, % at 25 µM; in the data active = activity change below about -50%
HEK293 cytotox SP: HEK293 cell cytotoxicity at single point; shares compounds with esBAF inh; plate reader; activity change, negative = inhibition, % at 25 µM, hits read low; 3% of 550 active; AID 743190; in the data active = activity change below about -38%, passing the limit was not always enough
Large screens that a line does not name were inactive (follow-up assays come after a bar, where shown).

O=C(Cn1cnc2c(cnn2-c2ccccc2)c1=O)NCCc1ccccc1	none (no result: Wnt act)
C(=N\N=C\c1cccnc1)/c1cccnc1	none (no result: esBAF inh, Wnt act, C2C12 statin)
CC(C)NC(=O)N(C)C[C@H]1Oc2ccc(NS(=O)(=O)c3ccc(F)cc3)cc2CC(=O)N([C@@H](C)CO)C[C@@H]1C	none (no result: Wnt act, MITF act, GAA850 FXN act)
O=C(C[C@H]1C[C@@H]2c3cc(NS(=O)(=O)c4ccc(F)cc4)ccc3O[C@@H]2[C@H](CO)O1)NCc1ccccc1F	none (no result: Wnt act, MITF act, GAA850 FXN act)
CC1(C)CNC(=O)c2sc(NC(=O)c3ccccc3)nc2C1	esBAF inh 84, MITF act 91 | Ring1 derepress inactive | Fgf4 repress inactive | esBAF Bmi1 qPCR inactive | A549 tox SP inactive | HepG2 cytotox SP inactive | HEK293 cytotox SP inactive
Clc1ccc(N/N=C/c2cccnc2)cc1	esBAF inh 70, MITF act inconclusive (no result: Wnt act) | Ring1 derepress inactive | Fgf4 repress inactive | esBAF Bmi1 qPCR inactive | A549 tox SP inactive | HepG2 cytotox SP inactive | HEK293 cytotox SP inactive
COC(=O)c1ccccc1NC(=O)c1noc2c1CCCC2	none (no result: Wnt act)
Cc1ccccc1NC(=O)CSc1nnc(-c2ccccn2)o1	none
Cc1ccn2c(CC(C)(C)C)c(-c3ccc(F)cc3)nc2c1	esBAF inh 65, Wnt act 55 (no result: MITF act) | Ring1 derepress inactive | Fgf4 repress inactive | esBAF Bmi1 qPCR inactive | A549 tox SP inactive | HepG2 cytotox SP inactive | HEK293 cytotox SP inactive
COCC(=O)N(C)C[C@@H]1Oc2ncc(C#Cc3ccc(F)cc3)cc2C(=O)N([C@@H](C)CO)C[C@@H]1C	none (no result: Wnt act, MITF act, GAA850 FXN act)
CC(C)C(=O)Nc1ccc2c(c1)C(=O)N(C)[C@H]1CC[C@H](CC(=O)NCC3CC3)O[C@H]1CO2	none (no result: Wnt act, MITF act, GAA850 FXN act)
Cc1ccc(SCCN2CCC(C)CCC2=O)cc1 (stereo not given)	esBAF inh 83, MITF act inconclusive | Ring1 derepress inactive | Fgf4 repress inconclusive | esBAF Bmi1 qPCR inactive | A549 tox SP inactive | HepG2 cytotox SP inactive | HEK293 cytotox SP inactive
Cc1cc(C)c2c(N)c(C(=O)Nc3ccccc3Br)sc2n1	esBAF inh 61 | Ring1 derepress inactive | Fgf4 repress inactive | esBAF Bmi1 qPCR inactive | A549 tox SP inactive | HepG2 cytotox SP inactive | HEK293 cytotox SP inactive
OC(c1ccccc1)c1nc(/C=C/c2ccccc2)cs1 (stereo not given)	esBAF inh 59 (no result: MITF act) | Ring1 derepress inactive | Fgf4 repress inconclusive | esBAF Bmi1 qPCR inactive | A549 tox SP inactive | HepG2 cytotox SP inactive | HEK293 cytotox SP inactive
CCCC1CCC(c2nc(-c3cccnc3)no2)CC1 (stereo not given)	esBAF inh 60 (no result: Wnt act) | Ring1 derepress inactive | Fgf4 repress inconclusive | esBAF Bmi1 qPCR inactive | A549 tox SP inactive | HepG2 cytotox SP inactive | HEK293 cytotox SP inactive
ClCCn1cnc2c(SCc3ccccc3)ncnc21	esBAF inh 59, MITF act 138 | Ring1 derepress inactive | Fgf4 repress inconclusive | esBAF Bmi1 qPCR inactive | A549 tox SP inactive | HepG2 cytotox SP inactive | HEK293 cytotox SP -53
COc1cc2c(cc1OC)-c1cc(N3CCc4ccccc43)nc(=O)n1CC2	none (no result: esBAF inh, MITF act, C2C12 statin)
C[C@H]1CCCCO[C@@H](CN(C)C(=O)CCCN(C)C)[C@@H](C)CN([C@@H](C)CO)C(=O)c2cc(NC(=O)c3ccccc3)ccc2O1	none (no result: Wnt act, MITF act, GAA850 FXN act)
O=C(C[C@H]1C=C[C@@H](NC(=O)Nc2ccc3c(c2)OCO3)[C@H](CO)O1)NCc1ccc(Cl)cc1	none (no result: Wnt act, MITF act, GAA850 FXN act)
C[C@H](CO)N1C[C@H](C)[C@H](CN(C)C(=O)Nc2ccc(C(F)(F)F)cc2)Oc2ccc(NC(=O)Cn3cnnn3)cc2C1=O	none (no result: Wnt act, MITF act, GAA850 FXN act)
C[C@H](CO)N1C[C@H](C)[C@@H](CN(C)C(=O)C2CC2)Oc2cc(C#Cc3ccccn3)ccc2S1(=O)=O	none (no result: Wnt act, MITF act, GAA850 FXN act)
CCc1ccccc1NC(=O)c1cc(-c2cccc(O)c2)on1	esBAF inh 79 (no result: MITF act) | Ring1 derepress inactive | Fgf4 repress inconclusive | esBAF Bmi1 qPCR inactive | A549 tox SP inactive | HepG2 cytotox SP inactive | HEK293 cytotox SP inactive
O=C(O)COCc1nc2ccccc2s1	none
CCOC(=O)Oc1ccc2c(=O)c(Oc3cccc(C)c3)coc2c1	esBAF inh inconclusive
O=C(N/N=C/c1ccccc1)c1ccc(NC(=O)c2ccc(F)cc2)cc1	esBAF inh 58 | Ring1 derepress inactive | Fgf4 repress inactive | esBAF Bmi1 qPCR inactive | A549 tox SP inactive | HepG2 cytotox SP inactive | HEK293 cytotox SP inactive
c1ccc(Nc2cccc(Nc3ccccc3)n2)cc1	esBAF inh 59 (no result: Wnt act) | Ring1 derepress inactive | Fgf4 repress inconclusive | esBAF Bmi1 qPCR inactive | A549 tox SP inactive | HepG2 cytotox SP inactive | HEK293 cytotox SP inactive
CCC(=O)c1ccc(N2CCC(C)CC2)c(F)c1	esBAF inh 71 | Ring1 derepress inactive | Fgf4 repress inactive | esBAF Bmi1 qPCR inactive | A549 tox SP inactive | HepG2 cytotox SP inactive | HEK293 cytotox SP inactive
CCCN1CCC(=O)N(CCSc2ccccc2)CC1	none
O=C(N/N=C/c1cnc2ccccc2n1)c1cccc(F)c1	esBAF inh 60 | Ring1 derepress inactive | Fgf4 repress inactive | esBAF Bmi1 qPCR inactive | A549 tox SP inactive | HepG2 cytotox SP inactive | HEK293 cytotox SP inactive
COc1ccc(-c2csc(C(O)c3ccccc3)n2)cc1 (stereo not given)	esBAF inh 92 (no result: MITF act) | Ring1 derepress inactive | Fgf4 repress inconclusive | esBAF Bmi1 qPCR inactive | A549 tox SP inactive | HepG2 cytotox SP inactive | HEK293 cytotox SP inactive
NC(N)=N/N=C/c1ccccc1	none (no result: esBAF inh, C2C12 statin)
CNC(=O)c1ccc(-c2cc3onc(-c4ccccc4)c3c(=O)n2C)cc1	esBAF inh 81, Wnt act 43, MITF act 96 | Ring1 derepress inactive | Fgf4 repress inactive | esBAF Bmi1 qPCR inactive | A549 tox SP inactive | HepG2 cytotox SP inactive | HEK293 cytotox SP inactive
C[C@@H]1CCCCO[C@@H](CN(C)Cc2ccncc2)[C@H](C)CN([C@H](C)CO)C(=O)c2cc(NC(=O)Nc3ccc4c(c3)OCO4)ccc2O1	none (no result: Wnt act, MITF act, C2C12 statin, GAA850 FXN act)
CC(C)(C)C(=O)O/N=C(\N)c1ccc(Br)cc1	none (no result: esBAF inh, C2C12 statin)
COc1ccc2oc3cc(Cl)ccc3c(=O)c2c1	esBAF inh 80 (no result: MITF act, GAA850 FXN act) | Ring1 derepress inactive | Fgf4 repress inconclusive | esBAF Bmi1 qPCR inactive | A549 tox SP inactive | HepG2 cytotox SP inactive | HEK293 cytotox SP inactive
